Here are results for 40 sequences from the supplement of paper PMC6555819.

The subject of one assay is PPARg:RXRa 30nM:10nM, anti-RXR (NR concentration 30 nM, RXRa partner concentration 10 nM). Briefly: PBM binding z-score (relative to random genomic background probes); higher = stronger binding; sequences stand for … in GC…GCGATTGACAGCGTAGAATGAAGG
A digest of the protocol: (§1)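 Scanned fluorescence from custom Agilent 4×180K protein-binding microarrays was regression-normalized. Binding z-scores use random background probes as reference. Ligand-free nuclear receptor dimers were incubated on the arrays for 1 h and detected with antibodies against each partner (one per run).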
In turn, CCGAGAAGGTTATGGGGCATTCAGGCAACGGTGA yielded a PBM binding z-score of -0.0865.

As to TAGCCTAGGTCATTCAGGGGCCAGTATAGAAAGC, the PBM binding z-score is 0.55. For the sequence CCGAGTAGGTTATGGGGCATGCAGGCAACGGTGA, the PBM binding z-score came out at 2.08. Sequence GGAACGAGGGCAAGATGATAGCAGAGTTTGATGG gave a PBM binding z-score of 0.0817.

In turn, CGAACTAGGTCAGAACAGGACAGTGGAGGATGAT came in with a PBM binding z-score of 1.86. Consider TCATATCGGTAAAGGTGAAAGTCGAACGATATGA, for which the PBM binding z-score is 3.8. For TCTAGCAGGCCAAAGGGTCACTCAAGAGGTACGG, the PBM binding z-score worked out at 3.5. Take ATCGAAAGGTCGCGAGGTGAGTATACAGAAAGGC: the PBM binding z-score turned out to be 1.89. The sequence CGTCCAAGGTCAAGGTCATTGAAAGAGACTCGAA gave a PBM binding z-score of 3.18. For CGTCAAAGTTCAGCTAAGGTAACGTAAAGCACGC, the PBM binding z-score is 1.03. Take CCGAGTAGTTTATGGGGCATTCAGGCAACGGTGA: the PBM binding z-score is -0.234. On the same count and under the same terms, the result for CCAGACAGGTGCGAAGGTAACTCAGCCTCGATTA reads -0.987; that for ACAGACAGGTGATGAAGGTAACTGAGGCTATCAT, -0.0753. Sequence AGGCAAAGTTCATCTAGGTAACGTAAGATATGCT gave a PBM binding z-score of 2.83. The sequence AGAATGAGGTTATACGTTGATCAGGGAAGAAAGT had a PBM binding z-score of 1.01. On to TCTTGTAGATCAGCAGGTTAATAAAGCTGGCCAA, for which the PBM binding z-score amounted to 2.55.

GTACCAGGGTGAATAGGTCGTTGATGAGTAGGCG came in with a PBM binding z-score of 0.0734. Consider CCGACAGGGGCAAAGGTTACCATACTCAGTACGA, for which the PBM binding z-score came to 5.17.

The next assay relates to PPARg:RXRa 90nM:30nM, anti-RXR (NR concentration 90 nM, RXRa partner concentration 30 nM). Described as above. A digest of the protocol: as §1
For TAGCCTAGGTCATTGGGCCACTATAGTACGCATC, the PBM binding z-score was determined as 3.18. With TAGCCTAGGACATTGGGCCAGTATAGTACGCATC, the PBM binding z-score was -0.224. Sequence ATCTCTAGGTAAGACTCGGTTCAGTGAAGAACGC returned a PBM binding z-score of 0.278. On to ACTAGCAGGCCAAGGGTCTCTCAAGATTAGTCCG, for which the PBM binding z-score turned out to be 4.55. The sequence CCTAGCAGGCCAGGGTCACTCTAGCATTTCGCTT displayed a PBM binding z-score of -0.00564. GCTTGTTGGTCAGTAAAAGGTCACACACCGGTCG registered a PBM binding z-score of 4.03. Sequence TCATATAGGTAAACAGGTGAAAGTGCGTAAGTTA gave a PBM binding z-score of 5.1. In turn, ATCTCTAGGCAAAGTTCAGTGAAAGATCGATAGA returned a PBM binding z-score of 3.67. Sequence ATCTCTAGTTAAAGTTCAGTGAAAGATCGATAGA registered a PBM binding z-score of 2.89. Regarding CCGACTGGGGCAAAGGTTACTATACTCAGTACGA, the PBM binding z-score stood at 9.45.

TCTTGCAGATCAAGCAGGTTAAGAAAGCCTGAGT came in with a PBM binding z-score of 1.14.

For the sequence CGTACTGGGCCATTCAGAGGTCATTGATCATATG, the PBM binding z-score was 2.44. CGACAAAGTTCAACTAAGGTAACGTAAAGCACGC: the PBM binding z-score was 3.95. Same read-out and setting: the result for TCGGCTAGGTCAACGATGGTCAGCTAATCTGCTA reads 2.03; that for AGAATGAGGTGACCAAAGATCAGGGAAACGCTTG, 1.46. For GCGACTGGGGCAAAGCAGGTTACGATAAGGTTGG, the PBM binding z-score was found to be 0.405. As for TCAAATAGGTAATACAGGTGAAAGTCGGCATCTA, the PBM binding z-score worked out at 3.5. GTAACGAGGGCATTCGAGTTGATAGCATGGCGAT came in with a PBM binding z-score of 0.712.

For the sequence CCTATTTGTTGACCATAAGGGCAACCGAAGCTCG, the PBM binding z-score came out at 0.342. On to CCGGCTAGGTCATGGTCAGCTAATCTACAGTATG, for which the PBM binding z-score worked out at 1.38. On the same count and under the same terms, for CCAGACAGGTGAAAGGGAACTCAGTCTGGTACGC the value was 2.69. Same read-out and setting: for CGAACTAGGTCATCCAGGGCAGTGAATACATTGA the value was 5.95; for CCGAGAAGGTTATGGGGCATTCAGGCAACGGTGA, 0.883; for TAGCCTAGGTCATTCAGGGGCCAGTATAGAAAGC, 1.45.

Take CCGAGTAGGTTATGGGGCATGCAGGCAACGGTGA: the PBM binding z-score was 4.14.

On to GGAACGAGGGCAAGATGATAGCAGAGTTTGATGG, for which the PBM binding z-score was determined as 0.398. On to CGAACTAGGTCAGAACAGGACAGTGGAGGATGAT, for which the PBM binding z-score came to 3.73. Still for that read-out and setting: for TCATATCGGTAAAGGTGAAAGTCGAACGATATGA the value was 3.48; for TCTAGCAGGCCAAAGGGTCACTCAAGAGGTACGG, 4.89; for ATCGAAAGGTCGCGAGGTGAGTATACAGAAAGGC, 3.56. On to CGTCCAAGGTCAAGGTCATTGAAAGAGACTCGAA, for which the PBM binding z-score amounted to 5.62. On the same count and under the same terms, for CGTCAAAGTTCAGCTAAGGTAACGTAAAGCACGC the value was 2.96; for CCGAGTAGTTTATGGGGCATTCAGGCAACGGTGA, 0.108; for CCAGACAGGTGCGAAGGTAACTCAGCCTCGATTA, -0.523.

As for ACAGACAGGTGATGAAGGTAACTGAGGCTATCAT, the PBM binding z-score is 0.0172.

AGGCAAAGTTCATCTAGGTAACGTAAGATATGCT: the PBM binding z-score came out at 4.72. Turning to AGAATGAGGTTATACGTTGATCAGGGAAGAAAGT, the PBM binding z-score was found to be 1.78. TCTTGTAGATCAGCAGGTTAATAAAGCTGGCCAA gave a PBM binding z-score of 1.7. GTACCAGGGTGAATAGGTCGTTGATGAGTAGGCG yielded a PBM binding z-score of 0.776.

Sequence CCGACAGGGGCAAAGGTTACCATACTCAGTACGA displayed a PBM binding z-score of 7.95.
